Measured values from paper PMC5540273 (PLoS ONE, 2017).

Key:
Details in all cases: concentration: 1 μM, replicates: in singlicate; n = 1
PAK2 = test system: PAK2
PAK3 = test system: PAK3
PAK4 = test system: PAK4
PAK6 = test system: PAK6
PAK7 = test system: PAK7
PCTK1 = test system: T1, PCTK1
T1 construct: gene CDK16

PCTK2 = test system: T2, PCTK2
T2 construct: gene CDK17

PCTK3 = test system: T3, PCTK3
T3 construct: gene CDK18

PDGFRA = test system: PDGFRA
PDGFRB = test system: PDGFRB
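Note: KINOMEscan kinase panel screen.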

| SMILES | %Inh (PAK2) | %Inh (PAK3) | %Inh (PAK4) | %Inh (PAK6) | %Inh (PAK7) | %Inh (PCTK1) | %Inh (PCTK2) | %Inh (PCTK3) | %Inh (PDGFRA) | %Inh (PDGFRB) |
| --- | --- | --- | --- | --- | --- | --- | --- | --- | --- | --- |
| Nc1ncnc2c1ncn2-c1cccc(F)c1 [SKF-97560] | 0% | 0% | 5% | 12% | 3% | 27% | 1% | 10% | 43% | 58% |
| FC(F)(F)c1ccc(-c2ncn(CCCN3CCOCC3)c2-c2ccncc2)cc1 [SB-217780] | 34% | 12% | 21% | 17% | 0% | 10% | 0% | 20% | 34% | 32% |
| COc1ccc(CNC(=O)NC2CCN(c3ccnc(Nc4ccc(F)cc4)n3)C2)cc1 (centres unmarked) [GSK1379706] | 0% | 0% | 0% | 0% | 3% | 0% | 18% | 39% | 14% | 43% |
| Nc1n[nH]c2nnc(-c3ccccc3)c(-c3ccccc3)c12 [GW554060] | 0% | 0% | 0% | 0% | 0% | 0% | 0% | 20% | 0% | 2% |
| Cc1ccccc1COc1cc(-n2cnc3cc(Cl)ccc32)sc1C(N)=O [GW813349] | 0% | 0% | 0% | 1% | 0% | 15% | 0% | 0% | 1% | 0% |
| Nc1ncnc2c1ncn2-c1ccc(Cl)cc1 [AH2635] | 0% | 7% | 0% | 0% | 6% | 0% | 0% | 0% | 38% | 86% |
| O=C1NC(=O)C(c2ccccc2)=C1Nc1cccc(O)c1 [SB-390534] | 16% | 26% | 0% | 0% | 0% | 0% | 6% | 0% | 0% | 0% |
| Cc1nn2c(=O)cc(N3CCOCC3)nc2n1Cc1cccc(Cl)c1Cl [GSK2342769] | 2% | 0% | 0% | 0% | 0% | 4% | 0% | 15% | 0% | 16% |
| O=C(Nc1n[nH]c2nc(-c3ccccc3)c(Br)cc12)C1CC1 [SB-708998] | 10% | 9% | 0% | 0% | 0% | 0% | 0% | 0% | 20% | 93.7% |
| Cc1cccc(-c2nc(Nc3ccc4c(cnn4C)c3)c3ccccc3n2)n1 [GW876731] | 33% | 0% | 17% | 14% | 0% | 0% | 0% | 11% | 9% | 1% |
| CN1C(=O)C(Nc2ccccc2)=C(c2ccccc2)C1=O [SB-300079] | 0% | 0% | 0% | 0% | 0% | 0% | 0% | 12% | 0% | 24% |
| CCC(=O)c1c(-c2ccccc2)c2cc(Cl)ccc2c(=O)n1Cc1cc(S(C)(=O)=O)n(CC(F)F)n1 | 0% | 0% | 0% | 0% | 0% | 0% | 4% | 0% | 0% | 0% |
| O=C(NCCNc1ccnc(Nc2ccc(F)cc2)n1)Nc1ccc2c(c1)OCO2 [GSK1379882] | 0% | 0% | 0% | 12% | 7% | 14% | 0% | 0% | 6% | 53% |
| OCCCNc1nccc(-c2c(-c3cccc(C(F)(F)F)c3)nn3cc(C(F)(F)F)ccc23)n1 [GW630813] | 0% | 3% | 0% | 0% | 12% | 11% | 0% | 19% | 0% | 6% |
| CCc1ccc(-c2ccc3c(c2)-c2nn(C)cc2S(=O)(=O)N3C)cc1 | 11% | 0% | 0% | 9% | 0% | 0% | 0% | 0% | 0% | 0% |
| Nc1nccc2scc(-c3ccc4c(c3)CCN4C(=O)Cc3ccccc3)c12 [GSK2576924] | 0% | 55% | 0% | 0% | 30% | 0% | 9% | 17% | 4% | 43% |
| COc1cc2nccc(Nc3ccc(OCc4ccc(NC(C)=O)cc4)cc3)c2cc1OC.Cl [GW440135] | 0% | 0% | 9% | 0% | 0% | 9% | 0% | 0% | 93.1% | 99.6% |
| Cc1c(Cn2c(C)nn3c(=O)cc(N4CCO[C@H](C)C4)nc23)cccc1C(F)(F)F [GSK2373690] | 3% | 7% | 0% | 0% | 0% | 0% | 0% | 26% | 0% | 14% |

| SMILES | %Inh (PAK2) | %Inh (PAK3) | %Inh (PAK4) | %Inh (PAK6) | %Inh (PAK7) | %Inh (PCTK1) | %Inh (PCTK2) | %Inh (PCTK3) | %Inh (PDGFRA) | %Inh (PDGFRB) |
| --- | --- | --- | --- | --- | --- | --- | --- | --- | --- | --- |
| CC(C)(C)c1ccc(C(=O)Nc2cn3cc(-c4ccccc4)ccc3n2)cc1 | 0% | 8% | 1% | 0% | 6% | 0% | 0% | 0% | 41% | 93% |
| O=C(Nc1ccc2c(c1)OCO2)NC1CCN(c2ccnc(NCc3ccc(F)cc3)n2)CC1 [GSK1379859] | 0% | 14% | 0% | 0% | 0% | 0% | 0% | 0% | 0% | 12% |
| COc1ccc(Nc2nccc(N3CCC(NS(=O)(=O)c4ccc(NC(C)=O)cc4)C3)n2)cc1 (centres unmarked) [GSK1379729] | 0% | 7% | 0% | 0% | 0% | 0% | 0% | 6% | 23% | 15% |
| COc1cc(Nc2nccc(N3CCC(NC(=O)C(C)c4ccc(Cl)cc4)C3)n2)cc(OC)c1OC (centres unmarked) [GSK1379757] | 11% | 22% | 0% | 0% | 0% | 0% | 0% | 0% | 0% | 14% |
| Cc1cc(Nc2nc(-c3cccc(C)n3)nc3ccccc23)ccn1 [GW872411] | 15% | 0% | 0% | 0% | 17% | 0% | 0% | 0% | 0% | 0% |
| COC(=O)c1c(-c2ccccc2)c2cc(Br)ccc2c(=O)n1Cc1ccc(S(C)(=O)=O)cc1 | 17% | 26% | 6% | 35% | 2% | 23% | 5% | 0% | 8% | 73% |
| CCC(=O)c1c(-c2ccccc2)c2cc(Cl)ccc2c(=O)n1Cc1cc(S(C)(=O)=O)n(CC(N)=O)n1 | 5% | 0% | 5% | 1% | 0% | 0% | 0% | 13% | 0% | 10% |
| CCCNC(=O)Nc1ccc(Oc2ncnc3ccn(C)c23)cc1 | 30% | 0% | 0% | 12% | 5% | 15% | 8% | 0% | 54% | 46% |
| Nc1nc(-c2ccccc2F)c(-c2ccnc3ccccc23)s1 [GW560459] | 18% | 14% | 0% | 0% | 0% | 9% | 0% | 13% | 0% | 6% |
| COc1ccc(-c2cc3c(C)nc(N)nc3n([C@H]3CC[C@H](O)CC3)c2=O)cn1 | 11% | 0% | 21% | 0% | 0% | 0% | 0% | 0% | 0% | 0% |
| Nc1ncnc2c1ncn2-c1cccc2ccccc12 [SKF-97184] | 56% | 0% | 0% | 0% | 0% | 0% | 100% | 10% | 0% | 7% |
| Cc1nnc(-c2ccc(C)c(-c3ccc(C(=O)O)cc3)c2)o1 [GW608005] | 9% | 0% | 0% | 0% | 0% | 0% | 0% | 2% | 0% | 4% |
| CCC(=O)c1c(-c2ccccc2)c2cc(Cl)ccc2c(=O)n1Cc1ccc(C(=O)O)cc1 | 0% | 0% | 0% | 0% | 0% | 0% | 0% | 0% | 19% | 58% |
| CCC(=O)c1c(-c2ccccc2)c2cc(Cl)ccc2c(=O)n1Cc1cc(C(=O)NC2CC2)n(C)n1 | 16% | 11% | 0% | 4% | 0% | 1% | 6% | 0% | 15% | 77% |
| Cc1cccc(-c2cc(-c3c[nH]nc3-c3ccccn3)ccn2)c1 [GW679395] | 22% | 1% | 0% | 0% | 0% | 5% | 0% | 1% | 0% | 61% |
| CCn1c(-c2ccoc2)nc2cnccc21 [SB-733887] | 19% | 0% | 0% | 0% | 0% | 9% | 0% | 1% | 63% | 9% |
| COc1cc2nccc(Nc3cccc(Oc4ccccc4)c3)c2cc1OC.Cl [GW284543] | 0% | 0% | 0% | 0% | 4% | 4% | 0% | 2% | 22% | 26% |
